PubChem BioAssay AID1851 (National Center for Advancing Translational Sciences (NCATS), 2009)
Hit rate of the full screen: of about 16,000 compounds, about 4,000 (25%) were called active. Inconclusive results (about 26%) are left out. A selection follows. Unmarked numbers belong to inactive results. Calls come from the whole dose curve; as a rule, active = well fitted curve in the direction sought with a large enough effect; inconclusive = small, poorly fitted or top-dose-only effect, or effect the other way; inactive = no such curve, though single readings can be large or run the other way. Peptide text beside a SMILES is read from it.

target: Cytochrome P450 2C9 (Homo sapiens) (UniProt P11712); assay: Cytochrome panel assay with activity outcomes; settings: recombinant CYP, pro-luciferin dealkylation, luminescence, p450-cyp2c9; series mostly up to 57.1 µM
Sequence (P11712 whole entry, looked up): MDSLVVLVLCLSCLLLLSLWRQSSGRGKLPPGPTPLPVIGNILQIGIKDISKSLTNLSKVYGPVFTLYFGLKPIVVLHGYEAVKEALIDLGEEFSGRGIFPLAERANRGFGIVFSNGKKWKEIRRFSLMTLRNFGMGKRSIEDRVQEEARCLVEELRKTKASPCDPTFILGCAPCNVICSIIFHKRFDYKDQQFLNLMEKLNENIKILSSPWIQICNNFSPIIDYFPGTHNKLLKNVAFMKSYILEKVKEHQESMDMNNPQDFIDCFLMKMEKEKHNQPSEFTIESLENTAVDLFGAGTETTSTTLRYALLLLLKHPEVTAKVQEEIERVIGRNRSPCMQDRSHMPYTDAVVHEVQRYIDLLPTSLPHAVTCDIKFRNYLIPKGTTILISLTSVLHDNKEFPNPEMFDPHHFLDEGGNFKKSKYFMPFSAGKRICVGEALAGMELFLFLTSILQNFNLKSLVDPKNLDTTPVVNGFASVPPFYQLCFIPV
% is set by controls: 0 for no effect and ±100 for the full control effect.

SMILES | AC50 | activity, negative = inhibition
O=c1cnc2cnc(Oc3cccc(Cl)c3)nc2n1C1CC1 | 6.31 µM (active) | 
CC(=O)ON(C(C)=O)S(=O)(=O)c1ccc(Cl)cc1 | inactive | 
COc1ccc(/C=C2\CCCC3C2=NN(C(=O)c2ccco2)C3c2ccc(OC)c(OC)c2)cc1OC (configuration not stated) | 11.2 µM (active) | 
CCOC(=O)/C(C(N)=NCCCO)=C(/O)c1ccccc1 | inactive | 
Cc1n[nH]c(C)c1N=Nc1cc(Cl)ccc1Cl | inactive | 
O=C(COc1ccc(Br)cc1)N1CCC(c2ccccc2)C1 (configuration not stated) | 14.1 µM (active) | 
CNc1ccnc(-c2ccccc2CN(C)C)n1 |  | 0.444% [at 2.29 µM]
CC(C)C[C@@H](N)C(=O)Nc1ccc2ccccc2c1 |  | -7.85% [at 11.4 µM]
Cn1c(C(F)(F)F)nc2c(=O)oc3ccccc3c21 | inactive | 
C[n+]1ccc(/C=C/c2ccc(Br)cc2)cc1 | inactive | 
COc1cccc(NC(=O)CSc2nc3ccccc3cc2Cc2ccccc2)c1 | 6.31 µM (active) | 
OC[C@@H]1NC[C@@H](O)[C@@H](O)[C@H]1O | inactive | 
CN(C)S(=O)(=O)Oc1ccc(Cl)cc1C(=O)Nc1cccc(C(F)(F)F)c1 | 7.94 µM (active) | 
O=c1c[n+](CCCC[n+]2cc(=O)o[nH]2)[nH]o1 |  | 10.6% [at 11.4 µM]
Cn1c(CNC(=O)Nc2ccccc2)nnc1SCc1ccccc1 | 8.91 µM (active) | 
CC1=NN(c2ccccc2)C(=O)C1 | inactive | 
CCOc1cc2[nH]c(=S)n(CCC(=O)N3CCc4ccccc4C3)c(=O)c2cc1OCC | 17.8 µM (active) | 
COc1ncnc(NS(=O)(=O)c2ccc(N)cc2)c1OC |  | 45.6% [at 25.6 µM]
Fc1cc(Br)ccc1NC(=S)NCCc1ccccc1 | 10 µM (active) | 
C[C@@](N)(Cc1c[nH]c2ccccc12)C(=O)O |  | -9.29% [at 11.4 µM]
CCn1c(SCC(=O)Nc2sc3c(c2C(N)=O)CCC(C)C3)nnc1-c1ccco1 (configuration not stated) | 3.16 µM (active) | 
Cc1ccc(S(=O)(=O)NC(=O)Nc2ncn[nH]2)cc1 |  | 4.99% [at 11.4 µM]
COC(=O)Nc1nc2ccc(SC(C)C)cc2[nH]1 | inactive | 

SMILES | AC50 | activity, negative = inhibition
O=S(=O)(Nc1nc(-c2sccc2Cl)cs1)c1cc(Cl)ccc1Cl | 0.631 µM (active) | 
Cc1ccc(N2C(=O)CC(c3ccsc3)C3=C2CC(C)(C)CC3=O)cc1 (configuration not stated) | 3.98 µM (active) | 
S=c1nc[nH]c2c1ncn2Cc1ccco1 |  | 1.4% [at 11.4 µM]
O=c1c(CCc2ccccc2)nc2cncnc2n1Cc1ccc(F)cc1 | 7.94 µM (active) | 
C/C(CCN1CCCc2nc(C)c(C)cc21)=N\O[C@@H](C)c1cn([C@H](CO)Cc2ccccc2)nn1 |  | -12.1% [at 11.4 µM]
Cn1ccnc1C[C@@](C)(O)c1ccccc1 |  | 4.93% [at 11.4 µM]
CO[C@@H]1COC(=O)[C@H](C)NC(=O)C/C=C\[C@@H](C)[C@@H](NS(=O)(=O)c2ccc(C)cc2)COC(=O)C/C=C\[C@@H]1C |  | -0.567% [at 11.4 µM]
COc1ccc(-c2nc(CSCC(=O)NCC3CCCO3)c(C)o2)cc1OC (configuration not stated) | inactive | 
CSC(=N)N | inactive | 
CNCCCC1c2ccccc2C=Cc2ccccc21 | inactive | 
CCCCN1C(=O)CCC(C(=O)O)C1c1ccccc1 (configuration not stated) | inactive | 
C[C@@H]1c2cccc(O)c2C(O)=C2C(=O)[C@@]3(O)C(O)=C(C(N)=O)C(=O)[C@@H](N(C)C)[C@@H]3[C@@H](O)[C@@H]21 | inactive | 
OCCN1CCN(CCOc2cccc(Cl)c2)CC1 | inactive | 
CCCC[C@@H]1C[C@H]1C(NC(=O)c1ccco1)c1ccc(-c2ccccc2)cc1 (some centres not stated) | 3.16 µM (active) | 
CN(C)c1ccccc1CN1CCCN(Cc2ccccc2N(C)C)C1c1ccncc1 |  | -12% [at 11.4 µM]
Oc1c(CN2CCN(c3ccccc3)CC2)cc(Br)c2cccnc12 |  | 7.75% [at 11.4 µM]
OCCNc1nc(NCCC2=CCCCC2)nc(N2CCOCC2)n1 | 14.1 µM (active) | 
N#C/C(=C\c1ccc(O)c(O)c1)C(=O)Nc1ccccc1 | inactive | 
O=C1C(O)=C(O)C(=O)C(O)=C1O | inactive | 
CN(C)CCCn1c2ccccc2c2cnccc21 |  | 4.43% [at 11.4 µM]
CC#C[C@]1(O)CC[C@H]2[C@@H]3CCC4=CC(=O)CCC4=C3[C@H](c3ccc(N(C)C)cc3)C[C@@]21C | inactive | 
CC(=O)N[C@@H](CC(=O)O)C(=O)N[C@@H](CCC(=O)O)C(=O)O (Ac-Asp-Glu-OH) | inactive | 
CN(C)C(=O)CCc1nc(-c2ccc(C(C)(C)C)cc2)no1 | inactive | 

SMILES | AC50 | activity, negative = inhibition
Cc1ccc(C(C(=O)NC2CCCCC2)N2CCN(C(=O)c3ccco3)CC2)cc1 (configuration not stated) | inactive | 
Cc1[nH]c(N)nc(=S)c1CCC(=O)O |  | 2.61% [at 11.4 µM]
CCCCc1n[nH]c2c1/C(=N/O)CC(c1ccccc1)C2 (configuration not stated) | 2 µM (active) | 
CNC[C@H](O)[C@H](O)[C@H](O)[C@H](O)CO |  | -13.8% [at 25.6 µM]
COc1ccc(CNc2ncncc2-c2ccccc2C(F)(F)F)c(OC)c1 |  | -25.4% [at 2.29 µM]
O=C(NCC1CCCO1)c1ccc(CS(=O)(=O)Cc2ccc(F)cc2)o1 (configuration not stated) | inactive | 
C[C@@H]1C[C@@H]2[C@H]3CCC4=CC(=O)C=C[C@]4(C)[C@]3(Cl)[C@@H](O)C[C@@]2(C)[C@@]1(O)C(=O)CO | inactive | 
CN(CCc1ccc(Cl)c(Cl)c1)C[C@@H](O)COc1ccc(NS(C)(=O)=O)cc1 | 2.51 µM (active) | 
CCN(CC)CCOC(=O)c1ccc(N)cc1 | inactive | 
COc1ccc([C@@H]2CNC(=O)C2)cc1OC1CCCC1 | inactive | 
COC(=O)[C@@]1(Cc2ccccc2)[C@H]2c3cc(C(=O)N(C)C)n(Cc4ccsc4Br)c3C[C@H]2CN1C(=O)c1ccccc1 | 3.98 µM (active) | 
CN1CCN(C(c2ccccc2)c2ccccc2)CC1 |  | -7.31% [at 25.6 µM]
COc1ccc(-n2c(=O)c(C)nc3cnc(N(C)C)nc32)cc1 | inactive | 
Cc1c(S(=O)(=O)O)ccc(N=Nc2c(O)c(C(=O)O)cc3ccccc23)c1Cl |  | -11.1% [at 11.4 µM]
CC1(C)S[C@@H]2[C@H](NC(=O)[C@H](C(=O)O)c3ccsc3)C(=O)N2[C@H]1C(=O)O | inactive | 
CN(C)c1nc(-c2cccc(NS(C)(=O)=O)c2)nc2ccccc12 |  | 15.7% [at 2.29 µM]
COc1ccc(-c2ccc(C(=S)N3CCN(C(C)=O)CC3)o2)cc1 | 3.98 µM (active) | 
O=C(c1ccccc1)c1ccc2nc(-c3ccc(NC(=O)c4ccccc4Br)cc3)[nH]c2c1 | 2 µM (active) | 
Cc1cccc(CNc2cc(-c3ccc(C(=O)N(C)C)cc3)ncn2)c1 |  | 5.16% [at 2.29 µM]
COc1ccc(CCNC(=O)c2ccc3c(=O)n(Cc4ccco4)c(=S)[nH]c3c2)cc1OC | 4.47 µM (active) | 
COc1ccc2[nH]cc(CCNc3cc(-c4ccccc4C)ncn3)c2c1 |  | -17.1% [at 2.29 µM]
O=C(N/N=C\c1ccc(Sc2ccccn2)o1)c1cccc(Br)c1 | 2.24 µM (active) | 
CCSc1nc2c(c(=O)[nH]1)C(c1ccncc1)C(C(=O)OC(C)C)=C(C)N2 (configuration not stated) | 2.82 µM (active) | 

SMILES | AC50 | activity, negative = inhibition
COc1cccc([C@@H]2Oc3ccc(OC)cc3/C(=N/OC[C@@H](C)[C@H](OCc3ccccc3)C(C)C)[C@@H]2O)c1 | 3.98 µM (active) | 
CCCOc1ccc(C(=O)OCCN(CC)CC)cc1N | inactive | 
COc1ccc(C(=O)N/N=C(\C)Cn2nc([N+](=O)[O-])cc2C)cc1 | inactive | 
O=S(=O)(c1cccc(C(F)(F)F)c1)N1CCC(c2cc(-c3cccc4ccccc34)n[nH]2)CC1 | inactive | 
COc1cc(C2C(C(=O)c3ccc(C)o3)=C(O)C(=O)N2CCc2ccccc2)ccc1O (configuration not stated) | 7.08 µM (active) | 
COc1ccc(C2C(=O)N(CCc3ccccc3)CC(=O)N2C2CCCC2)cc1 (configuration not stated) | 22.4 µM (active) | 
c1ccc(CNc2ncnc3ccc(-c4cccnc4)cc23)cc1 |  | 8.31% [at 2.29 µM]
COc1ccccc1-c1cncnc1-n1ccnc1 |  | -14.3% [at 2.29 µM]
c1ccc(Nc2nc(-c3ccc4c(c3)OCO4)nc3ccccc23)cc1 |  | -5.32% [at 2.29 µM]
CC(=O)c1cccc(NC(=O)Oc2ccccc2)c1 | inactive | 
O=C(c1ccco1)N1CCC2(CCCN(c3ccccc3)C2)CC1 | inactive | 
Nc1nc(Cl)cc(N2CCOCC2)n1 | inactive | 
CC[C@H](c1ccc(O)cc1)[C@@H](CC)c1ccc(O)cc1 | 5.01 µM (active) | 
O=C1CCCC2=C1C(c1ccc(OS(=O)(=O)c3ccc(Cl)cc3)cc1)C1=C(CCCC1=O)O2 | 7.08 µM (active) | 
CCCc1nnc(SCC(=O)N2CCCCC2)n1CCCOC | inactive | 
COc1cc(OC)cc(C(=O)Nn2cc(C(=O)N3CCN(C)CC3)c3ccccc3c2=O)c1 | 11.2 µM (active) | 
CCC(C)(C(=O)NC1CCCC1)N(CC1CCCO1)C(=O)c1ccc2c(c1)OCO2 (configuration not stated) | inactive | 
O=C(c1csnn1)N1CCC2(CC1)CN(c1ccncc1)C2 | 2.51 µM (active) | 
Cc1cccc(NC(=O)Cn2c(=O)oc3ccccc32)c1 | inactive | 
CCN1CCN(C(=O)N[C@H](C(=O)N[C@@H]2C(=O)N3[C@@H]2SC(C)(C)[C@@H]3C(=O)O)c2ccccc2)C(=O)C1=O |  | 25.1% [at 25.6 µM]
c1ccc2c3c([nH]c2c1)[C@@H]1[C@H]2CC[C@H]([C@H]4CCCN[C@H]42)N1CC3 | inactive | 
CCOC(=O)c1ccc(Cl)c(NC(=O)c2ccc(-c3ccccc3)cc2)c1 | inactive | 
CCOc1ccc(NC(=S)N(Cc2ccc(N(C)C)cc2)Cc2ccco2)cc1 | 1 µM (active) | 
